From PubChem BioAssay (NCATS)
Results filed as inconclusive are left out. Activity calls are given as the source filed them. Calls come from the whole dose curve; as a rule, active = well fitted curve in the direction sought with a large enough effect; inconclusive = small, poorly fitted or top-dose-only effect, or another doubt; inactive = no such curve, though single readings can be large; an effect the other way counts as inactive or inconclusive.

How the values were obtained:
[1] = Quantitative High-Throughput drug screen in 47 multiple myeloma cell lines against the NCATS MIPE library collection: Karpas25_ECACC cell viability assay (AID 1918968; note: nearly all actives have a fitted effect of over 35% in size; note: potency is the fitted concentration of half-maximal effect)
How it was run: (§1)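 CellTiter-Glo luminescence (ATP) after 48 h compound exposure, 37C/5% CO2; 500 cells/well; MIPE 4.0 approved/investigational drugs pinned in; DMSO = 100%, media only = 0% viability.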

[2] = Quantitative High-Throughput drug screen in 47 multiple myeloma cell lines against the NCATS MIPE library collection: KMS12PE_JCRB cell viability assay (AID 1918972); note: nearly all actives have a fitted effect of over 30% in size; note: potency is the fitted concentration of half-maximal effect
How it was run: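 CellTiter-Glo ATP luminescence gave viability after 48 h compound treatment at 37C of 500 multiple myeloma cells per well. Normalisation used DMSO-only wells as 100% and media-only wells as 0% viability; primary qHTS of approved and investigational drugs.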

[3] = Quantitative High-Throughput drug screen in 47 multiple myeloma cell lines against the NCATS MIPE library collection: KMS26_JCRB cell viability assay (AID 1918975); note: nearly all actives have a fitted effect of over 45% in size; note: potency is the fitted concentration of half-maximal effect
How it was run: (§2)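 Steps: seed 500 cells per well; pin-transfer MIPE 4.0 library; incubate 48 h at 37C, 5% CO2, humidified; add CellTiter-Glo, 5 min room temperature; read luminescence.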

[4] = Quantitative High-Throughput drug screen in 47 multiple myeloma cell lines against the NCATS MIPE library collection: MMM1_PLB cell viability assay (AID 1918976); note: nearly all actives have a fitted effect of over 35% in size; note: potency is the fitted concentration of half-maximal effect
How it was run: (§3)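 ATP-based CellTiter-Glo luminescence after 48 h drug exposure (37 °C, 5% CO2) of 500 myeloma cells per well. DMSO-only wells set 100% viability, media-only wells 0%; MIPE 4.0 library added by pin tool.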

[5] = Quantitative High-Throughput drug screen in 47 multiple myeloma cell lines against the NCATS MIPE library collection: NCIH929_DSMZ cell viability assay (AID 1918978); note: nearly all actives have a fitted effect of over 35% in size; note: potency is the fitted concentration of half-maximal effect
How it was run: as §3

[6] = Quantitative High-Throughput drug screen in 47 multiple myeloma cell lines against the NCATS MIPE library collection: OCIMY1_PLB cell viability assay (AID 1918979); note: nearly all actives have a fitted effect of over 35% in size; note: potency is the fitted concentration of half-maximal effect
How it was run: as §3

[7] = Quantitative High-Throughput drug screen in 47 multiple myeloma cell lines against the NCATS MIPE library collection: MM1S_ATCC cell viability assay (AID 1918980); note: potency is the fitted concentration of half-maximal effect; nearly all actives have a fitted effect of over 45% in size
How it was run: as §3

[8] = Quantitative High-Throughput drug screen in 47 multiple myeloma cell lines against the NCATS MIPE library collection: MM1R_ATCC cell viability assay (AID 1918981); note: nearly all actives have a fitted effect of over 35% in size; note: potency is the fitted concentration of half-maximal effect
How it was run: as §3

[9] = Quantitative High-Throughput drug screen in 47 multiple myeloma cell lines against the NCATS MIPE library collection: KMS28PE_JCRB cell viability assay (AID 1918983); note: nearly all actives have a fitted effect of over 35% in size; note: potency is the fitted concentration of half-maximal effect
How it was run: as §3

[10] = Quantitative High-Throughput drug screen in 47 multiple myeloma cell lines against the NCATS MIPE library collection: L363_DSMZ cell viability assay (AID 1918984); note: nearly all actives have a fitted effect of over 40% in size; note: potency is the fitted concentration of half-maximal effect
How it was run: as §3

[11] = Quantitative High-Throughput drug screen in 47 multiple myeloma cell lines against the NCATS MIPE library collection: KMS34_JCRB cell viability assay (AID 1918985); note: nearly all actives have a fitted effect of over 40% in size; note: potency is the fitted concentration of half-maximal effect
How it was run: as §3

[12] = Quantitative High-Throughput drug screen in 47 multiple myeloma cell lines against the NCATS MIPE library collection: OCIMY7_PLB cell viability assay (AID 1918987); details: OCI-MY7 myeloma viability, CellTiter-Glo ATP, 48 h; viability (% of DMSO): at 45.8 µM (top of the series); note: nearly all actives have a fitted effect of over 65% in size; note: potency is the fitted concentration of half-maximal effect
How it was run: as §3

[13] = Quantitative High-Throughput drug screen in 47 multiple myeloma cell lines against the NCATS MIPE library collection: OCIMY5_PLB cell viability assay (AID 1918988); note: potency is the fitted concentration of half-maximal effect; nearly all actives have a fitted effect of over 65% in size
How it was run: as §3

[14] = Quantitative High-Throughput drug screen in 47 multiple myeloma cell lines against the NCATS MIPE library collection: KMS12BM_JCRB cell viability assay (AID 1918971); note: nearly all actives have a fitted effect of over 35% in size; note: potency is the fitted concentration of half-maximal effect
How it was run: as §2

[15] = Quantitative High-Throughput drug screen in 47 multiple myeloma cell lines against the NCATS MIPE library collection: MOLP8_DSMZ cell viability assay (AID 1918977); note: nearly all actives have a fitted effect of over 45% in size; note: potency is the fitted concentration of half-maximal effect
How it was run: as §3

[16] = Quantitative High-Throughput drug screen in 47 multiple myeloma cell lines against the NCATS MIPE library collection: LP1_DSMZ cell viability assay (AID 1918982); note: nearly all actives have a fitted effect of over 35% in size; note: potency is the fitted concentration of half-maximal effect
How it was run: as §3

[17] = Quantitative High-Throughput drug screen in 47 multiple myeloma cell lines against the NCATS MIPE library collection: KMS27_JCRB cell viability assay (AID 1918970); note: nearly all actives have a fitted effect of over 30% in size; note: potency is the fitted concentration of half-maximal effect
How it was run: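 CellTiter-Glo luminescence after 48 h drug exposure at 37 °C; 500 cells/well, 1536-well format, pin-tool compound addition; DMSO = 100%, media-only = 0% viability.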

[18] = Quantitative High-Throughput drug screen in 47 multiple myeloma cell lines against the NCATS MIPE library collection: KMS20_JCRB cell viability assay (AID 1918973); note: nearly all actives have a fitted effect of over 45% in size
How it was run: as §1

Measured: Potency

COc1ccc(-c2cc(=O)c3c(O)cc(O)cc3o2)cc1O
inactive: [6] | [9]
active: [1] 3.72 µM | [2] 5.9 µM | [3] 5.9 µM | [4] 0.935 µM | [5] 2.64 µM | [7] 6.62 µM | [8] 16.6 µM | [10] 5.9 µM | [11] 20.9 µM | [12] 3.72 µM | [13] 2.64 µM

COc1ccc(C2Sc3ccccc3N(CCN(C)C)C(=O)C2OC(C)=O)cc1 (stereo unspecified)
inactive: [1] | [2] | [5] | [6] | [8] | [10] | [11]
active: [14] 2.64 µM | [7] 18.7 µM | [13] 10.5 µM

Cc1ccc(Nc2cc(-c3cccc(N4C(=O)c5ccccc5C4=O)c3)ncn2)cc1NS(C)(=O)=O
active: [1] 11.8 µM | [14] 20.9 µM | [2] 26.4 µM | [4] 20.9 µM | [15] 20.9 µM | [5] 3.32 µM | [7] 20.9 µM | [8] 23.5 µM | [16] 26.4 µM | [10] 18.7 µM | [13] 20.9 µM
inactive: [6]

NC(=O)[C@@H](CCC(F)(F)F)N(Cc1ccc(-c2ncon2)cc1F)S(=O)(=O)c1ccc(Cl)cc1
active: [14] 18.7 µM | [4] 26.4 µM | [7] 16.6 µM | [13] 23.5 µM
inactive: [17] | [3] | [8]

O=c1cc(-c2ccc(O)cc2)oc2cc(O)cc(O)c12
active: [1] 10.5 µM | [14] 13.2 µM | [4] 18.7 µM | [5] 6.62 µM | [7] 8.33 µM | [9] 18.7 µM | [11] 13.2 µM | [13] 10.5 µM

COc1ccc(-c2coc3cc(O)cc(O)c3c2=O)cc1
inactive: [1] | [14] | [18] | [15] | [5] | [16] | [9] | [11] | [12]

COCCOC(=O)C1=C(C)NC2=C(C(=O)CC(c3ccccc3OC)C2)C1c1cccc(O)c1 (stereo unspecified)
inactive: [6]
active: [1] 13.2 µM | [14] 10.5 µM | [3] 8.33 µM | [7] 16.6 µM | [9] 5.9 µM | [10] 0.001 µM | [12] 2.64 µM | [13] 8.33 µM

CC(C)C(C)C=CC(C)C1CCC2C3=CC=C4CC(O)CCC4(C)C3CCC21C (stereo unspecified)
inactive: [1] | [14] | [2] | [15] | [5] | [6] | [16] | [10] | [11]
active: [9] 16.6 µM | [13] 23.5 µM

O=C(O)c1ccc(-c2cc3cccnc3c(-c3ccc4nonc4c3)n2)cc1
active: [1] 23.5 µM | [14] 20.9 µM | [2] 20.9 µM | [4] 26.4 µM | [15] 26.4 µM | [5] 26.4 µM | [7] 23.5 µM | [11] 14.8 µM

O=c1c(-c2ccc(O)cc2)coc2cc(OC3O[C@H](CO)[C@H](O)[C@H](O)[C@H]3O)cc(O)c12 (stereo partly specified)
inactive: [17]
active: [1] 3.32 µM | [4] 18.7 µM | [5] 2.09 µM | [7] 4.18 µM | [8] 16.6 µM | [12] 1.48 µM | [13] 1.48 µM

Cc1c(NC(=O)c2ccc(C(C)(C)C)cc2)cccc1-c1cn(C)c(=O)c(Nc2ccc(C(=O)N3CCOCC3)cc2)n1
inactive: [15]
active: [1] 16.6 µM | [14] 23.5 µM | [2] 5.26 µM | [3] 16.6 µM | [4] 26.4 µM | [5] 20.9 µM | [7] 20.9 µM | [8] 20.9 µM | [9] 23.5 µM | [12] 8.33 µM | [13] 16.6 µM

C[C@]12CCC3c4ccc(O)cc4CCC3C1CCC2=O (stereo partly specified)
inactive: [17] | [2] | [5] | [6] | [8]
active: [14] 20.9 µM | [3] 3.32 µM | [15] 20.9 µM | [16] 18.7 µM | [9] 11.8 µM | [11] 10.5 µM | [13] 0.0019 µM

O=C(Nc1cccc(Br)c1)c1cccc(S(=O)(=O)N2CCCCCC2)c1
active: [1] 18.7 µM | [14] 20.9 µM | [2] 10.5 µM | [4] 18.7 µM | [6] 14.8 µM | [8] 18.7 µM | [16] 10.5 µM | [9] 23.5 µM | [10] 13.2 µM | [13] 18.7 µM
inactive: [15]

CC(C)OC(=O)CCCC=CC[C@@H]1[C@H](C=C[C@@H](O)COc2cccc(C(F)(F)F)c2)[C@H](O)C[C@@H]1O
active: [1] 16.6 µM | [4] 14.8 µM | [15] 26.4 µM | [5] 18.7 µM | [9] 20.9 µM | [11] 13.2 µM | [12] 14.8 µM | [13] 16.6 µM
inactive: [2]

N[C@H](CSC(c1ccccc1)(c1ccccc1)c1ccccc1)C(=O)O
active: [1] 11.8 µM | [17] 18.7 µM | [7] 13.2 µM | [11] 9.35 µM | [12] 7.43 µM | [13] 9.35 µM
inactive: [4]
